Assay outcomes as filed in PubChem.
G9a block: blocks human histone lysine methyltransferase G9a. Q96KQ7. G9a H3K9 monomethylation, AlphaScreen, 2 h. Potency, µM (doses to about 102 µM), most hits filed as inhibitors. hit rate 8.8% among 350,000; further: nearly all actives have a fitted effect of over 75% in size
Target sequence (Q96KQ7 913-1193 limits assumed): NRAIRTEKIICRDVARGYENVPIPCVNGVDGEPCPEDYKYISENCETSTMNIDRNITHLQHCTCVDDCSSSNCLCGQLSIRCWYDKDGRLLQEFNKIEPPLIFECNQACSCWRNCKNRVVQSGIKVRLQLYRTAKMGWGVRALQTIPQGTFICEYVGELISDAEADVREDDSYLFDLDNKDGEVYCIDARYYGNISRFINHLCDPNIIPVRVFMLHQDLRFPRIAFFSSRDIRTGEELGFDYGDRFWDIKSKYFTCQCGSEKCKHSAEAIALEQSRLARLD
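Signal arises when biotinylated H3K9 peptide, once monomethylated, bridges streptavidin donor and antibody-captured acceptor beads. Enzyme at 20 nM was preincubated 15 min with test compounds; peptide 500 nM and SAM 20 uM then reacted for 2 h.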
BAZ2B inh: inhibitors of human BAZ2B bromodomain | hit rate 4.4% among 360,000 | AlphaScreen BAZ2B-H3K14Ac peptide displacement | Q9UIF8 | Potency, µM (series often up to 114 µM), usual class: inhibitors | AID 504333; further: nearly all actives have a fitted effect of over 60% in size
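AlphaScreen displacement: compounds (up to 110uM) incubated 30 min at room temperature with a preformed 50 nM BAZ2B/50 nM biotinylated H3K14Ac peptide complex in PBS pH 7.4 with Tween-20. Donor and acceptor beads at 10 ug/mL final added, 20 min light-protected before reading.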
HP1b chromo inh: HP1-beta chromodomain-methylated histone interaction inhibition; AID 540317; AlphaScreen HP1-beta / biotin-H3K9me3 peptide binding; P83916; hit rate 0.56% among 390,000; Potency, µM (top dose mostly 114 µM), actives largely listed as inhibitors; further: nearly all actives have a fitted effect of over 70% in size
Target sequence (P83916 whole entry, looked up): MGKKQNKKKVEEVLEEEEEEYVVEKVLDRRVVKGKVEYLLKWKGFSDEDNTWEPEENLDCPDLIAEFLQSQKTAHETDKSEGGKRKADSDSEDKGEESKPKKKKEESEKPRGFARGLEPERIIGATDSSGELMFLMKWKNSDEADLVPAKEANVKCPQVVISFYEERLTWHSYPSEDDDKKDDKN
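HP1-beta protein (50 nM final) preincubated 30 min at room temperature with biotinylated H3(1-18)K9me3 peptide (50 nM) in PBS pH 7.4, 0.01% Tween-20, then compound added for 30 min. AlphaScreen streptavidin donor/nickel chelate acceptor beads (10 ug/mL final), 30 min dark, luminescence read.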
JMJD2A Tudor inh: JMJD2A Tudor domain (human) inhibition; AlphaScreen JMJD2A-Tudor / H3K4me3 peptide binding; Potency, µM (top dose mostly 114 µM), usual class: inhibitors; hit rate 4.4% among 390,000; further: nearly all actives have a fitted effect of over 50% in size
GLS inh: inhibitors of human glutaminase (GLS) | Potency, µM (series often up to 45.5 µM), most hits filed as inhibitors | GLS enzymatic activity, qHTS titration | hit rate 0.21% among 410,000 | O94925
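Two-point fluorescence kinetic (t0, 30 min RT) for hKGA; glutamate detected via glutamate oxidase–HRP–Amplex Red. Substrate: 1 mM L-glutamine solution; buffer 45 mM KH2PO4, pH 8.2.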
Numbers stand for hits; . = inactive; ? = inconclusive; / = no result given; ! = repeats disagree; [ ] = another dose, or the depositor's remark. Most compounds without a hit are left out; they make up all but 10% or so of the library. The call rests on the fitted dose curve; in most records, active means well fitted curve in the direction sought with a large enough effect; inconclusive means small, poorly fitted or top-dose-only effect, or another doubt; inactive means no such curve, though single readings can be large; an effect the other way counts as inactive or inconclusive.

SMILES	G9a block	BAZ2B inh	HP1b chromo inh	JMJD2A Tudor inh	GLS inh
COc1cccc(/C=N/N2CCN(Cc3ccccc3)CC2)c1O	/	?	.	?	?
CS(=O)(=O)c1ccc2nc(NC(=O)c3ccccc3Br)sc2c1	50µM	.	.	.	.
COc1cc(C(=O)NCC(=O)OCC(=O)c2ccc[nH]2)cc(OC)c1OC	.	.	.	.	.
c1ccc2c(c1)Nc1cc3ccccc3cc1S2	40µM	.	.	.	.
CONC(=O)C[C@@H](C#N)NC(=O)[C@@H]1CCCN1C(=O)[C@@H](NC(=O)c1ccc(N)c(Cl)c1)C(C)(C)C	/	/	/	.	/
Cc1cccc(C)c1NC(=S)N/N=C/c1ccccc1C(=O)O	/	.	.	.[11.4 µM]	.
N#Cc1c(-c2ccccc2)nc(SCC(=O)Nc2nnc(C(F)(F)F)s2)[nH]c1=O	50.1µM	.	.	.	.
COc1cc(CN2CCN(c3cc(C)ccc3C)CC2)cc([N+](=O)[O-])c1O	/	/	.	?	.
COc1ccc(C)cc1NC(C)C(=O)NC(=O)NC1CCCCC1 (centres undefined)	?	?	.	?	.
OCc1ccccc1SSc1ccccc1CO	/	/	?	14µM	?
Cn1ncc2c1NC(c1ccc(F)cc1)SCC2=O (centres undefined)	/	/	/	/	.
COc1ccc(N2CCN(C(=O)c3oc4ccccc4c3NC(=O)Cc3cccc(OC)c3)CC2)cc1	40µM	?	.	16µM	.
C[C@@H](Nc1nc(Cl)nc2nc[nH]c12)c1ccccc1	/	/	.	.	/
Nn1c(SC/C=C/c2ccccc2)nnc1-c1ccccn1	28µM	11µM	.	20µM	.
N#CCCn1cc(C(CC(=O)c2ccc(Br)cc2)C(=O)O)c2ccccc21 (centres undefined)	?	?	.	.	.
COC(=O)Cn1c(-c2ccc(OC)cc2)c(-c2ccc(OC)cc2)nnc1=O	.[0.501 µM]	56µM	.	.	.
COc1ccccc1N(C)S(=O)(=O)c1ccc(C(=O)N(C)Cc2cccc(F)c2)cc1	/	/	/	/	.
O=C(O)COCc1nc2ccccc2[nH]1	79µM	.	.	.	.
CCOc1cc(/C=C2\C(=O)N(Cc3ccc(C)cc3)C(C)=C2C(=O)OC)ccc1O	8.9µM	?	.	25µM	.
NS(=O)(=O)c1cccc(NC(=O)CSc2n[nH]c(-c3ccccc3Br)n2)c1	/	/	.	.	.
CCC(c1nnnn1Cc1ccco1)N1CCN(c2cc(Cl)ccc2C)CC1 (centres undefined)	.	?	?	50.1µM	.
Cc1ccc(C)c(N2C(=N)S/C(=C\c3ccc(-c4ccccc4C(=O)O)o3)C2=O)c1	2.2µM	20µM	.	32µM	.
Cc1nc(SCC(N)=O)c([N+](=O)[O-])[nH]1	.	.	.	40µM	.
Cc1ccc(-n2nc(C)c3c(C)cc(=O)n(CC(=O)NC(C)c4ccccc4)c32)cc1 (centres undefined)	.	.	.	.	.
CCc1nnc(NS(=O)(=O)c2ccc(N=Cc3c(C)[nH]n(-c4ccc(Cl)cc4)c3=O)cc2)s1	.	?	.	.	.
SMILES	G9a block	BAZ2B inh	HP1b chromo inh	JMJD2A Tudor inh	GLS inh
CC(C)(C)c1nc(CN2CCOCC2)cc(CN2CCOCC2)c1O	.[12.7 µM]	.	.	31.6µM	.
Oc1ccc(-c2nc(=S)[nH][nH]2)cc1	1.3µM	.	.	5µM	.
Cc1cc(OCCCCNC(C)C)cc(C(C)C)c1	28µM	?	?	18µM	.
COc1ccc(-c2ccc(SCC(=O)c3ccc(F)cc3)nn2)cc1OC	35µM	.	.	.	.
COC(=O)c1ccc(CSc2ccccc2NC(=S)Nc2cccc(SC)c2)o1	/	/	/	/	.
COc1ccc(CNC(=O)CSc2ncn[nH]2)cc1	2.8µM	.	.	.	.
O=C(COC(=O)/C=C/c1ccco1)NCc1ccc(Cl)cc1	7.94µM	.	.	.	.
Cc1ccc(S(=O)(=O)N2CCN(C)CC2)c(C)c1	.	.	.	.	.
O=S(=O)(c1cccs1)N1CCN(CC(O)COC2CCCc3ccccc32)CC1 (centres undefined)	18µM	50µM	?	4µM	.
COc1ccc2sc(/C=C/c3ccccc3O)[n+](C)c2c1	45µM	?	.	?	.
O=C(CSC(=S)N1CCOCC1)Nc1nccs1	.	.	.	.	.
O=C(CSc1ncc(-c2ccc(F)cc2)[nH]1)N1CCCCC1	44.7µM	?	.	.	.
